Screens (PubChem)
TGFb SMAD3 inh: qHTS for Inhibitors of TGF-b; HepG2 CAGA-GFP TGF-b/SMAD3 reporter, GFP fluorescence, 18 h; TGF-beta stimulated, 500 pg/mL final; Potency, µM (highest dose often 46.1 µM), for inactives: at the top dose activity, negative = inhibition, usual class: inhibitors; hit rate 1.2% among 410,000; AID 588855, 2011; also: potency is read from the fitted curve at half-maximal effect; % is scaled to controls: 0 for no effect and ±100 for the full control effect; nearly all actives have a fitted effect of over 65% in size
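GFP signal (ex488/em500-530) from TGF-beta-stimulated HEPG2 CAGA-GFP cells, 500 pg/mL final, 18 h at 37 degrees C in DMEM plus 1% FBS, normalized to unstimulated and DMSO-stimulated controls.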
HepG2 viability: qHTS for Inhibitors of TGF-b: Cytotox Counterscreen; HepG2 CAGA-GFP viability, ATP luminescence, 18 h; Potency, µM (doses to about 46.1 µM), for the others: at the top dose activity change, negative = cytotoxicity, usual class: cytotoxic; hit rate 0.76% among 410,000; also: potency is read from the fitted curve at half-maximal effect
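CellTiter-Glo luminescence gave cytotoxicity after 18 hours at 37 degrees C. The cells were HepG2 CAGA-GFP in 1% FBS DMEM, stimulated with 500 pg/mL TGF-beta after compound addition. %Activity was normalised to no-cell wells (complete cell-killing) and DMSO (no toxicity), and curves were fitted and classified.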
TDP1 inh: qHTS Assay for Inhibitors of Tyrosyl-DNA Phosphodiesterase (TDP1). hit rate 0.28% among 350,000. recombinant TDP1, AlphaScreen DNA substrate cleavage. Potency, µM (top dose mostly 130 µM), for the others: at the highest dose activity change, negative = inhibition, hits mostly inhibitors. AID 485290, 2010. Tyrosyl-DNA phosphodiesterase 1 (Homo sapiens), Q9NUW8; also: potency is read from the fitted curve at half-maximal effect; % is scaled to controls: 0 for no effect and ±100 for the full control effect; nearly all actives have a fitted effect of over 40% in size
Target sequence (Q9NUW8 whole entry, looked up): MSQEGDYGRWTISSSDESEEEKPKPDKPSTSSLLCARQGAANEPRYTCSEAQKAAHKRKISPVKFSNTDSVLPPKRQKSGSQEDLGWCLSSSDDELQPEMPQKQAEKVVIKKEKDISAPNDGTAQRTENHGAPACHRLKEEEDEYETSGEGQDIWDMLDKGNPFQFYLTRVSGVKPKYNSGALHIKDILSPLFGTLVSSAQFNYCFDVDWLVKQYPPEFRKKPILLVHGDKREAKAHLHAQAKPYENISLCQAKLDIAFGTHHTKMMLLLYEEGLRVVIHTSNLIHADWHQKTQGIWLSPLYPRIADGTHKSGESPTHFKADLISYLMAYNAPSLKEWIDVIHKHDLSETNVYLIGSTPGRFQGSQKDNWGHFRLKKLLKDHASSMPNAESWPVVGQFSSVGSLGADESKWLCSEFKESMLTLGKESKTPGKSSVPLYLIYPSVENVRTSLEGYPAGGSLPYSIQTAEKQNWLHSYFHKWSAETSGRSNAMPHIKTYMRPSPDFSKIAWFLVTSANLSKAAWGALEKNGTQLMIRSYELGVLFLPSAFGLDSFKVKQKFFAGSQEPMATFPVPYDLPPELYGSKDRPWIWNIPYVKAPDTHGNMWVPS
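Compounds were preincubated with Tdp1 (1 nM final) for 15 min at room temperature before substrate (15 nM final) started a 5 min reaction; beads (10 ug/ml final) were then added for 10 min before AlphaScreen detection.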
DT40 TDP1 CPT: qHTS for Inhibitors of human tyrosyl-DNA phosphodiesterase 1 (TDP1): qHTS in cells in presence of CPT. chicken DT40 Tdp1-/-;hTDP1 cells + 20 nM CPT, ATP luminescence, 48 h. Potency, µM (series often up to 46.2 µM), for the others: at the top dose activity change, negative = growth inhibition, actives largely listed as inhibitors. hit rate 12% among 420,000; also: potency is read from the fitted curve at half-maximal effect; % is scaled to controls: 0 for no effect and ±100 for the full control effect; nearly all actives have a fitted effect of over 55% in size
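Chicken DT40 Tdp1-/- cells stably complemented with human TDP1 were seeded at 400 cells/well in medium containing 20 nM camptothecin, exposed to pin-transferred compounds, and grown at 37 °C for at least 48 hr. Viability was read as ATP luminescence.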
IL1B secr inh: qHTS for Inhibitors of Inflammasome Signaling: IL-1-beta AlphaLISA Primary Screen; THP-1 LPS/ATP IL-1B secretion, AlphaLISA, 16 h; stronger effect = lower value; activity change, % at 57.5 µM; hit rate 4.7% among 360,000; AID 743279, 2014; in the data active = activity change below about -50%; inconclusive = mostly about -30% to -49%; also: % is scaled to controls: 0 for no effect and ±100 for the full control effect
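Secreted IL-1B measured by AlphaLISA bead assay after 16 h compound exposure of THP-1 cells; compounds (final up to 57.5 uM) added 1 h before LPS (250 ng/mL) and ATP (1.25 mM) stimulation; lower signal means less secretion.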
TDP1 cell noCPT: qHTS for Inhibitors of human tyrosyl-DNA phosphodiesterase 1 (TDP1): qHTS in cells in absence of CPT; DT40 Tdp1-/- hTDP1 cells, no CPT, ATP luminescence, 48 h; Potency, µM (titrated, usually from 46.2 µM), without a hit: at the highest dose activity change, negative = growth inhibition, usual class: inhibitors; hit rate 15% among 420,000; AID 686978, 2013; also: potency is read from the fitted curve at half-maximal effect; % is scaled to controls: 0 for no effect and ±100 for the full control effect; nearly all actives have a fitted effect of over 55% in size
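Growth kinetics read by CellTiter-Glo luminescence after ≥48 hr at 37 °C. Cells: DT40 Tdp1-/- stably carrying human TDP1, 400 per well, compound exposure in the absence of CPT (DMSO vehicle).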
An asterisk follows results filed as active. A selection: hits, their analogues and other compounds. The true share with any hit is near 18%. Unless noted, calls follow the shape of the dose curve; as a rule, active = well fitted curve in the direction sought with a large enough effect; inconclusive = small, poorly fitted or top-dose-only effect, or another doubt; inactive = no such curve, though single readings can be large; an effect the other way counts as inactive or inconclusive.

What do the screens show for `CCCCN(CC)CCCNC(=O)Nc1sc2nc3n(c(=O)c2c1C)CCC(C)CC3` (stereo unspecified)?
TGFb SMAD3 inh: inconclusive; HepG2 viability: -44.0%; TDP1 inh: 6.8%; DT40 TDP1 CPT: inconclusive; TDP1 cell noCPT: 20.6µM*

What do the screens show for `CCOC(=O)C1(CCc2ccccc2)CCN(Cc2ccc(C(=O)OC)cc2)CC1`?
TGFb SMAD3 inh: -6.2%; HepG2 viability: 0.1%; DT40 TDP1 CPT: inconclusive; IL1B secr inh: 0.0; TDP1 cell noCPT: 16.4µM*

How did Cn1nc(C(=O)NCCc2ccc(S(N)(=O)=O)cc2)c2ccccc2c1=O do in these assays?
TGFb SMAD3 inh: 32.0%; HepG2 viability: 13.1%; TDP1 inh: 5.7%; DT40 TDP1 CPT: 2.0%; IL1B secr inh: 28.6; TDP1 cell noCPT: -22.2%

What do the screens show for `CCCC1CCc2c(sc(N)c2C(N)=O)C1` (stereo unspecified)?
TGFb SMAD3 inh: inconclusive; HepG2 viability: 6.5%; TDP1 inh: 4.0%; DT40 TDP1 CPT: 16.4µM*; IL1B secr inh: -8.8; TDP1 cell noCPT: 20.6µM*

How did C[C@H]1OC(=O)CC[C@@H]2[C@]1(C)CCC1[C@@]2(C)CC[C@@]2(C)C3CC(C)(C)CC[C@]3(CO)CC[C@]12C (stereo partly specified) do in these assays?
TDP1 inh: 8.7%; DT40 TDP1 CPT: inconclusive; TDP1 cell noCPT: inconclusive

How did COc1ccc2[nH]cc(CCNc3nc(-c4ccc(N(C)C)cc4)nc4ccccc34)c2c1 do in these assays?
DT40 TDP1 CPT: 14.6µM*; TDP1 cell noCPT: 23.1µM*

How did O=C(NNC(=O)c1cc2cc(Br)ccc2oc1=O)c1ccc(O)cc1O do in these assays?
TGFb SMAD3 inh: inconclusive; HepG2 viability: -18.5%; TDP1 inh: 25.1µM*; DT40 TDP1 CPT: 5.17µM*; IL1B secr inh: 97.4; TDP1 cell noCPT: 9.2µM*

Results for CC(C)(C)Nc1oc(-c2ccccc2)nc1-c1cccc2ccccc12 ?
TDP1 inh: 3.7%

Results for Cc1ccccc1S(=O)Cc1ccc(C(=O)N2CCN(c3cccc(C)c3C)CC2)o1 (stereo unspecified) ?
HepG2 viability: -43.2%; TDP1 inh: 5.1%; DT40 TDP1 CPT: 0.651µM*; TDP1 cell noCPT: 0.82µM*

What do the screens show for `O=C(CNC(=O)c1ccncc1)OC(C(=O)Nc1cc(C(F)(F)F)ccc1Cl)c1ccccc1` (stereo unspecified)?
TDP1 inh: -0.1%

What do the screens show for `O=c1c2cc([N+](=O)[O-])ccc2nc(CN2CCN(c3ccccn3)CC2)n1-c1ccccc1F`?
TGFb SMAD3 inh: 1.7%; HepG2 viability: 9.6%; TDP1 inh: 8.1%; DT40 TDP1 CPT: inconclusive; IL1B secr inh: 32.4; TDP1 cell noCPT: 14.6µM*

Results for CCc1ccc(NC(=O)CSC2=Nc3ccccc3C3=NC(CCC(=O)NCc4ccccc4OC)C(=O)N23)cc1 (stereo unspecified) ?
TGFb SMAD3 inh: 2.4%; HepG2 viability: -14.1%; TDP1 inh: 1.5%; DT40 TDP1 CPT: -1.3%; TDP1 cell noCPT: -5.8%
